One sequence from paper PMC7862700, “An all-to-all approach to the identification of sequence-specific readers for epigenetic DNA modifications on cytosine” can be followed below.

Common to all, as to assay: DAPPL (digital affinity profiling via proximity ligation, sequencing); 10 mM Tris-HCl pH 7.5, 50 mM NaCl, 1 mM DTT, 4% glycerol, room temperature, 30 min; GST-TFs on glutathione beads, 16-mer random dsDNA library, 0.1% formaldehyde crosslink after washing; high values mean tight binding
One assay concerns the target T1, FEV (Homo sapiens, UniProt Q99581 1-238).
T1 sequence: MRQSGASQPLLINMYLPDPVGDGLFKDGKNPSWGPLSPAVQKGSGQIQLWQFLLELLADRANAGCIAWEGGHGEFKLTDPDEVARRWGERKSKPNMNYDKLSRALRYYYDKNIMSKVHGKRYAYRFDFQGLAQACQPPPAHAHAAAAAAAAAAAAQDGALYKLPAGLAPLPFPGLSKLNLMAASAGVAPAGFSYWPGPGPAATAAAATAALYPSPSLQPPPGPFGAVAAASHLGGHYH
The settings on record: protein: recombinant; tags: N-terminal GST; dsDNA, one strand shown. In outline: (§1)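 In yeast, human transcription factors were expressed with a GST fusion, then pulled down on glutathione beads and given DNA barcodes. Pooled with a tag-only sample, they were exposed to 200 nmole of a 16-mer random double-stranded DNA library (Tris/NaCl/DTT/glycerol buffer, room temperature, 30 min), washed, crosslinked with 0.1% formaldehyde, proximity-ligated using BsaI/T4 ligase for 1 h at 37 °C, PCR-amplified and read on an Illumina NextSeq500. Each hexamer's frequency of reads for a factor, divided by the matching frequency for the tag-only sample, gives the binding signal.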

A further assay concerns the target ETV5 (Homo sapiens, UniProt P41161 1-510). The settings on record: protein: recombinant; tags: N-terminal GST; dsDNA, one strand shown. In outline: as §1
A further assay concerns the target HSF1 (Homo sapiens, UniProt Q00613 1-529). The settings on record: protein: recombinant; tags: N-terminal GST; chain copies: 3; dsDNA, one strand shown. In outline:
as §1

A further assay addresses T2, SPIC (Homo sapiens, UniProt Q8N5J4 1-248).
T2 sequence: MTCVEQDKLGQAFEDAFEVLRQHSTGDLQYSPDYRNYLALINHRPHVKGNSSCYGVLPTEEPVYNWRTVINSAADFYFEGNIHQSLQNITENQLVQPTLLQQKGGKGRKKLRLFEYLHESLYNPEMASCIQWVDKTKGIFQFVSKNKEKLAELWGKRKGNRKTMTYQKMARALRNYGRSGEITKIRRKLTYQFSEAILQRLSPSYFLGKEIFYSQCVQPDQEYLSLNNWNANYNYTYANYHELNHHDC
Particulars: protein: recombinant; tags: N-terminal GST; dsDNA, one strand shown. In a few lines: as §1

The next assay has as its target ELF4 (Homo sapiens, UniProt Q99607 1-663). Particulars: protein: recombinant; tags: N-terminal GST; dsDNA, one strand shown. In outline:
as §1

In another assay the target is T3, ELK4 (Homo sapiens, UniProt P28324-2 1-405).
T3 sequence: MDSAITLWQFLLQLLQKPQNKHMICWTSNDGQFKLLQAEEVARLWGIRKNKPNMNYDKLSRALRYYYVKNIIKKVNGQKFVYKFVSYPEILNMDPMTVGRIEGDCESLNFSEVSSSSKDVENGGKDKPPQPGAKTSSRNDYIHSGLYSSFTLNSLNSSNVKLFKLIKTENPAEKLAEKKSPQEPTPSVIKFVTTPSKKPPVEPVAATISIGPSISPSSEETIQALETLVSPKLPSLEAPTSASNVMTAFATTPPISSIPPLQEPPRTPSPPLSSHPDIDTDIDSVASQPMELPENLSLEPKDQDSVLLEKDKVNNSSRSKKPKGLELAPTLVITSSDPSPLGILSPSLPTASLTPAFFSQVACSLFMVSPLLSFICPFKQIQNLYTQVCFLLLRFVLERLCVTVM
The settings on record: protein: recombinant; tags: N-terminal GST; dsDNA, one strand shown. In outline: as §1

The target in another assay is T4, ETV2 (Homo sapiens, UniProt O00321 1-342).
T4 sequence: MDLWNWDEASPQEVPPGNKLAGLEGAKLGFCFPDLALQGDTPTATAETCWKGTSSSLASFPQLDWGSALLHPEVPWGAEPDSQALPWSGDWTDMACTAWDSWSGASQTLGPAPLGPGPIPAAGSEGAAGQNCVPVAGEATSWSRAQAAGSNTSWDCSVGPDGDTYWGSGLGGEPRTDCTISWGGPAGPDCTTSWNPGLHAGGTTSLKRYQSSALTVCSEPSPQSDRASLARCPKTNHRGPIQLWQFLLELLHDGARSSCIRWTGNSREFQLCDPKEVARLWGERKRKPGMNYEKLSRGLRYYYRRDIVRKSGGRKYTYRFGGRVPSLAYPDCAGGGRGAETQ
The settings on record: protein: recombinant; tags: N-terminal GST; dsDNA, one strand shown. In outline: as §1

In another assay the target is T5, ELF3 (Homo sapiens, UniProt P78545 1-371).
T5 sequence: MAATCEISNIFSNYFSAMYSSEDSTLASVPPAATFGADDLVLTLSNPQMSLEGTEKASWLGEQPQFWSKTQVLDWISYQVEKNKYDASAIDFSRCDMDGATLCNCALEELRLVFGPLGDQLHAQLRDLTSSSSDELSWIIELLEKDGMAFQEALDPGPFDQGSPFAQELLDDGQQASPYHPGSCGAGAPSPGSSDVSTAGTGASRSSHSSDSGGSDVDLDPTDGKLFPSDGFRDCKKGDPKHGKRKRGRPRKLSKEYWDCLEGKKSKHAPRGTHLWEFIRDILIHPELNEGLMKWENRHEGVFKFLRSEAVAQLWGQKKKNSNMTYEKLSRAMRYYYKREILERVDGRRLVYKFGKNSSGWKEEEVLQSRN
The settings on record: protein: recombinant; tags: N-terminal GST; dsDNA, one strand shown. In outline:
as §1

A further assay addresses CRX (Homo sapiens, UniProt O43186 1-299). The settings on record: protein: recombinant; tags: N-terminal GST; dsDNA, one strand shown. In outline: as §1
Another assay has as its target ETV1 (Homo sapiens, UniProt P50549 1-477). Particulars: protein: recombinant; tags: N-terminal GST; dsDNA, one strand shown. In a few lines: as §1
Another assay deals with T6, ERF (Homo sapiens, UniProt P50548 1-548).
T6 sequence: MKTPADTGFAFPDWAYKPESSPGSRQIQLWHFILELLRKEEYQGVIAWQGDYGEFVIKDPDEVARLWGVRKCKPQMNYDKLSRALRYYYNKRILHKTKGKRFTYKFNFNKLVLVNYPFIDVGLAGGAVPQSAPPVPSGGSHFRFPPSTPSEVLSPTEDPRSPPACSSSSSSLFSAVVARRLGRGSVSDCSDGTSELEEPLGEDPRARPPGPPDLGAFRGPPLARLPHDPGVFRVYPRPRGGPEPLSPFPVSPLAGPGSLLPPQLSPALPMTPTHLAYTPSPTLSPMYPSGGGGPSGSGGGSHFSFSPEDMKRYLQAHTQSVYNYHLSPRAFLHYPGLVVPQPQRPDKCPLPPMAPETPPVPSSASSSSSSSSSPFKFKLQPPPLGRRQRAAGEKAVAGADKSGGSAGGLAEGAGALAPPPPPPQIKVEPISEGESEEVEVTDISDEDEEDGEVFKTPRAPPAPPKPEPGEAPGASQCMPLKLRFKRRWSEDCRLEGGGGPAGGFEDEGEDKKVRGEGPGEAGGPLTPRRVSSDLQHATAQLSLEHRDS
Particulars: protein: recombinant; tags: N-terminal GST; dsDNA, one strand shown. In outline: as §1

Another assay addresses T7, ETV3L (Homo sapiens, UniProt Q6ZN32 1-361).
T7 sequence: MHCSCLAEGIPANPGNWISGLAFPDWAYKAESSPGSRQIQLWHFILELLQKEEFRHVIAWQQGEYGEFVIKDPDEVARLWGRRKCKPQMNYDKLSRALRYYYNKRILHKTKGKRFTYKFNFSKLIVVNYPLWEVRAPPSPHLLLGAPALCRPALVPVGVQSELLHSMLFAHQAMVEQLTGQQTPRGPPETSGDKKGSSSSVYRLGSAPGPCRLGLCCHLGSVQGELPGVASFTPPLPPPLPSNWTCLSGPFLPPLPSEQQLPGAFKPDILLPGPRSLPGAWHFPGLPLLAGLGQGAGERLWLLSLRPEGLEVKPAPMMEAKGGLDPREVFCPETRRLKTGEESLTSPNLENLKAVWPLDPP
Particulars: protein: recombinant; tags: N-terminal GST; dsDNA, one strand shown. In a few lines:
as §1

The target of the next assay is T8, ETS2 (Homo sapiens, UniProt P15036 1-469).
T8 sequence: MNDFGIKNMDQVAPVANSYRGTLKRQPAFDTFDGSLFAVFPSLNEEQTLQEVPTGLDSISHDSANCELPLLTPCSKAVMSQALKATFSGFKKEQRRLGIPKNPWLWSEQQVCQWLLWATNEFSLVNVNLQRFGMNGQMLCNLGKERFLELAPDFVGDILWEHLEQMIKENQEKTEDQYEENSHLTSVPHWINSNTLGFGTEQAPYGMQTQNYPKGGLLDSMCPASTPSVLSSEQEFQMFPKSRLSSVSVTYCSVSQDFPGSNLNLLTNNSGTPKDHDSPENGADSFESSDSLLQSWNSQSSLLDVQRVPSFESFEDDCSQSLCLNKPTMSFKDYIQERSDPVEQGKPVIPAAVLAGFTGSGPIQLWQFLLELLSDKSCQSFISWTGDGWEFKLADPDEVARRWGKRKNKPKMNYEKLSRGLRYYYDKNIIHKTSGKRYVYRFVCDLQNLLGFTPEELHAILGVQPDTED
Particulars: protein: recombinant; tags: N-terminal GST; dsDNA, one strand shown. In a few lines:
as §1

The target in the next assay is T9, SPDEF (Homo sapiens, UniProt O95238 1-335).
T9 sequence: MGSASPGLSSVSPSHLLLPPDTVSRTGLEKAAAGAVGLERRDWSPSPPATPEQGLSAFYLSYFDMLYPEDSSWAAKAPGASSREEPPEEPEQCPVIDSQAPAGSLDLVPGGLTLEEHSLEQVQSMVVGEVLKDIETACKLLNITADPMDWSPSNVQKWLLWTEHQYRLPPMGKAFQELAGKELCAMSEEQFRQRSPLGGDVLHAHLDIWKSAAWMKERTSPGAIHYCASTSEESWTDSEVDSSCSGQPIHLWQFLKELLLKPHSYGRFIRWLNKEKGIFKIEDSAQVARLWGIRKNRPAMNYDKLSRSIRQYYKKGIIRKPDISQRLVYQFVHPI
The settings on record: protein: recombinant; tags: N-terminal GST; dsDNA, one strand shown. In outline: as §1

In the next assay the target is T10, ETV7 (Homo sapiens, UniProt Q9Y603 1-341).
T10 sequence: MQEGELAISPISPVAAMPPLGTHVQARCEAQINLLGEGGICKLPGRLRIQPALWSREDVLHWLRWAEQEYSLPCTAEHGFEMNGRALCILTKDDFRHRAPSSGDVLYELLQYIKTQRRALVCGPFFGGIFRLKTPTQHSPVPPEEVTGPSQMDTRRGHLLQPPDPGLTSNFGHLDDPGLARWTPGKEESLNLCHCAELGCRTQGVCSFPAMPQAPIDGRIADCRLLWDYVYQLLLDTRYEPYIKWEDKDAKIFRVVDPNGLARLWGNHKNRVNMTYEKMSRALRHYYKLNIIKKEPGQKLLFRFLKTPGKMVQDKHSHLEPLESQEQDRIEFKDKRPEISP
The settings on record: protein: recombinant; tags: N-terminal GST; dsDNA, one strand shown. In a few lines: as §1

The target in the next assay is T11, ELF5 (Homo sapiens, UniProt Q9UKW6-2 1-255).
T11 sequence: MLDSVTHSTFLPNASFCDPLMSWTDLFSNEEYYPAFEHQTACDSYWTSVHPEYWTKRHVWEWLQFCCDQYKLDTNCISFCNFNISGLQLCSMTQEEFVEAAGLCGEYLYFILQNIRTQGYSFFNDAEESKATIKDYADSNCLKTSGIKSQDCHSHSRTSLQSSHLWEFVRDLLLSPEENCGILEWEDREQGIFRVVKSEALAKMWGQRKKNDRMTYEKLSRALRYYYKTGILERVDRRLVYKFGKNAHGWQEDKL
Particulars: protein: recombinant; tags: N-terminal GST; dsDNA, one strand shown. In a few lines: as §1

The target of the next assay is T12, ETV3 (Homo sapiens, UniProt P41162-2 1-143).
T12 sequence: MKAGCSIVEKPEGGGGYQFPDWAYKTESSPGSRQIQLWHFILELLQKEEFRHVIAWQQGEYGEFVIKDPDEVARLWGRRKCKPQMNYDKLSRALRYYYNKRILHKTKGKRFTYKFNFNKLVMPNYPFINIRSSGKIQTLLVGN
The settings on record: protein: recombinant; tags: N-terminal GST; dsDNA, one strand shown. In a few lines:
as §1

The target in a further assay is ETV6 (Homo sapiens, UniProt P41212 1-452). The settings on record: protein: recombinant; tags: N-terminal GST; dsDNA, one strand shown. In outline: as §1
ETV6, sequence (P41212 whole entry): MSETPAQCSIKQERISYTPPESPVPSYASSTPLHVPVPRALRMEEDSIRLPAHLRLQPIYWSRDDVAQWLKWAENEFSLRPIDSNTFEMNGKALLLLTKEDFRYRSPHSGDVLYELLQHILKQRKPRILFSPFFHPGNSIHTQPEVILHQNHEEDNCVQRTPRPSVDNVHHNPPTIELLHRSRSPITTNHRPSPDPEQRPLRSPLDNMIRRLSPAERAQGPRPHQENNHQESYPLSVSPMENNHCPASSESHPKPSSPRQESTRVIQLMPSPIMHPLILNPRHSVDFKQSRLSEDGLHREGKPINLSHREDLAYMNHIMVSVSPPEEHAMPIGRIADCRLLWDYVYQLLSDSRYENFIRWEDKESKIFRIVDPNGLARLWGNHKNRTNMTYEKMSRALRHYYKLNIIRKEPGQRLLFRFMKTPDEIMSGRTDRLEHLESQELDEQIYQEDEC

HSF1, sequence (Q00613 whole entry): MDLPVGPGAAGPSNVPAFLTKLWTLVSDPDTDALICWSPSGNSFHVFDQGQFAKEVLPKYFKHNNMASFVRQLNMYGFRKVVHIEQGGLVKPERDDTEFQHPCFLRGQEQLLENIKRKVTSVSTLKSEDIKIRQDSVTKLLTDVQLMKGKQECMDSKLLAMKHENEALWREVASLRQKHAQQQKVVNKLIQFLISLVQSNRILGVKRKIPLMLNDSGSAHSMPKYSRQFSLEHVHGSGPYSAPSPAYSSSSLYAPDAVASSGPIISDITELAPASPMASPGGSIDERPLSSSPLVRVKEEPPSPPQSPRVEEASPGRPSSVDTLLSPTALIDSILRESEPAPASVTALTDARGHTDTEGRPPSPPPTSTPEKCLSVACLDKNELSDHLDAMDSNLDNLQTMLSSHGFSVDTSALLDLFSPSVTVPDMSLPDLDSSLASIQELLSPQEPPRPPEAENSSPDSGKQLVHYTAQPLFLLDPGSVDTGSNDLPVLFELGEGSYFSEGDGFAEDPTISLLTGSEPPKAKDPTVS
ETV1, sequence (P50549 whole entry): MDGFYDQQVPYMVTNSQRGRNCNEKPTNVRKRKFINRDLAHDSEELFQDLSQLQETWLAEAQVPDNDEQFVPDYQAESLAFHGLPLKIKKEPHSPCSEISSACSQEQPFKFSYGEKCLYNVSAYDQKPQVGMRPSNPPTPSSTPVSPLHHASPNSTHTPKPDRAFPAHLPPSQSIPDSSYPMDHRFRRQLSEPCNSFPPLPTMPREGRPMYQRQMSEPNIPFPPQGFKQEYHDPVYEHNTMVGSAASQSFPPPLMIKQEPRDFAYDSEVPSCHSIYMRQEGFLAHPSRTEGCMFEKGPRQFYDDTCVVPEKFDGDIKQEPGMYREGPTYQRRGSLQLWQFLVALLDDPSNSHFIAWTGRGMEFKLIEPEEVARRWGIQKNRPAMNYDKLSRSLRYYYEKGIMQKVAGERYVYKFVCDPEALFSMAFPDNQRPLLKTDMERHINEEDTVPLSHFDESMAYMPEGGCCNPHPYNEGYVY
ETV5, sequence (P41161 whole entry): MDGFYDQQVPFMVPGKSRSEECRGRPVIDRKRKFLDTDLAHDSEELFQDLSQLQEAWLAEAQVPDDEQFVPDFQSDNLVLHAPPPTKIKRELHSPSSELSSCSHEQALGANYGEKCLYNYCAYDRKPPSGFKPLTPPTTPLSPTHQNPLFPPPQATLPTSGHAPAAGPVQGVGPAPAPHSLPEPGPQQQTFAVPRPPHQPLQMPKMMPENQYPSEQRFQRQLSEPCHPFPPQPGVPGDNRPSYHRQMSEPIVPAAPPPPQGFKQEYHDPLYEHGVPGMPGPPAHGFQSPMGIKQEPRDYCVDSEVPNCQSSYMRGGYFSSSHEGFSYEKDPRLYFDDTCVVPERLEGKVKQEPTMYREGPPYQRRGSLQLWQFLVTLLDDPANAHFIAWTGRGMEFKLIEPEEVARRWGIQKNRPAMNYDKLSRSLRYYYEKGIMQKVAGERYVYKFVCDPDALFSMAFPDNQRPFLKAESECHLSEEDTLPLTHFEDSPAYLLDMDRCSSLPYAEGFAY
CRX, sequence (O43186 whole entry): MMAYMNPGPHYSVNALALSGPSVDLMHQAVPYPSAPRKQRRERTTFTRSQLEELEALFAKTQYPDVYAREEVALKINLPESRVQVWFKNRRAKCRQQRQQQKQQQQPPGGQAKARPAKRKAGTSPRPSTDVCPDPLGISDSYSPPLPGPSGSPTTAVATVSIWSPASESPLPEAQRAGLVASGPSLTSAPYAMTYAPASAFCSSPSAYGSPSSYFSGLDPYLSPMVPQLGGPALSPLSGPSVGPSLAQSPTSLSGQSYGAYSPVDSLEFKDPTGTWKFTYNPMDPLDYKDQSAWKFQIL
ELF4, sequence (Q99607 whole entry): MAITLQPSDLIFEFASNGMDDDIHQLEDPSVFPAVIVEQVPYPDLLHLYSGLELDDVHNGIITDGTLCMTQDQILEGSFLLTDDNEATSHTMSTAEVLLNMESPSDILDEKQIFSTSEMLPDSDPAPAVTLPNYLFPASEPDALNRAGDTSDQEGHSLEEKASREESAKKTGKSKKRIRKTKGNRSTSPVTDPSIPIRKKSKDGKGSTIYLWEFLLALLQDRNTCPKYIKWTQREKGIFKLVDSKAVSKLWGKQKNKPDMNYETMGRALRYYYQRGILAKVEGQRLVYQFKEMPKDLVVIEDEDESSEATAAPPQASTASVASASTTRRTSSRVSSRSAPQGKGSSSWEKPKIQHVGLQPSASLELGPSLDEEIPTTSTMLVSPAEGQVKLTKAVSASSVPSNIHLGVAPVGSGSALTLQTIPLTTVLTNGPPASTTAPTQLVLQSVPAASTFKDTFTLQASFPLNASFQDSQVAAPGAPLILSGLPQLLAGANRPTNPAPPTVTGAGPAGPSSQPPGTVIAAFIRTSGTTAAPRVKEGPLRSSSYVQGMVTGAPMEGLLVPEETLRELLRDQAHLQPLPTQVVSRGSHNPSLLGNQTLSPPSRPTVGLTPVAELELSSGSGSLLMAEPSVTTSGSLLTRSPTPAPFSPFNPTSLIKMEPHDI

On to CGAATA, for which the binding signal in the assay with FEV was 1.16 fold enrichment (6-mer frequency, TF over GST control); with ETV5, 1.07 fold enrichment (6-mer frequency, TF over GST control); with HSF1 it was 1.87 fold enrichment (6-mer frequency, TF over GST control); with SPIC, 1.26 fold enrichment (6-mer frequency, TF over GST control); with ELF4, 1.11 fold enrichment (6-mer frequency, TF over GST control); in the assay with ELK4, 1.25 fold enrichment (6-mer frequency, TF over GST control). Moreover, the binding signal in the assay with ETV2 was 1.29 fold enrichment (6-mer frequency, TF over GST control); with ELF3, 1.07 fold enrichment (6-mer frequency, TF over GST control); in the assay with CRX, 1.31 fold enrichment (6-mer frequency, TF over GST control); with ETV1 it was 1.19 fold enrichment (6-mer frequency, TF over GST control); with ERF, 1.19 fold enrichment (6-mer frequency, TF over GST control); in the assay with ETV3L, 1.2 fold enrichment (6-mer frequency, TF over GST control). Besides, the binding signal is 1.12 fold enrichment (6-mer frequency, TF over GST control) with ETS2; 1.1 fold enrichment (6-mer frequency, TF over GST control) in the assay with SPDEF; 1.18 fold enrichment (6-mer frequency, TF over GST control) with ETV7; 1.11 fold enrichment (6-mer frequency, TF over GST control) with ELF5; 1.21 fold enrichment (6-mer frequency, TF over GST control) with ETV3; 1.18 fold enrichment (6-mer frequency, TF over GST control) in the assay with ETV6.
